Reference: PubChem BioAssay
“And” between values parts separate entries of the source, which are not always exact repeats. Equal entries are not always repeated.

assay: sensitizers of A549 cells to miR-34 induction, primary screen, imaging, A549 dox-inducible miR-34, nuclei and caspase counts (AID 1347080); settings: A549 miR-34 inducible, Hoechst nuclei count, 48 h; measured here: total cells with miR-34 induction; stronger effect = lower value; also: test concentration not given here

Structure (SMILES)	cell count
O=C(O)CCC/C=C\C[C@H]1C(=O)C=C[C@@H]1CC[C@@H](O)CCc1ccccc1	6220
[C-]#[N+]c1cc(-c2ccncc2)c(C)[nH]c1=O	5870
CC(=O)[C@H]1[C@H](C#N)C[C@H]2[C@@H]3CC=C4C[C@@H](O)CC[C@]4(C)[C@H]3CC[C@@]21C	5370
CCCC[C@H](C)C[C@H](O)/C=C/[C@H]1[C@H](O)CC(=O)[C@@H]1CCCC/C=C/C(=O)O	5710
CCCCCC/C=C\CCCC(=O)CC(=O)N[C@H]1CCOC1=O	6290
Nc1nc2c([nH]c(=O)n2[C@H]2C[C@H](O)[C@@H](CO)O2)c(=O)[nH]1	4960
CCCCC/C=C\C/C=C\CCCCCCCC(=O)O[C@H](COC(=O)CCCCCCCCCCCCCCC)COP(=O)(O)OCCN	4540
O=C1O/C(=C/Br)CC[C@H]1c1cccc2ccccc12	3970
COC(=O)C1=CC[C@@]23CC[C@@H]([C@@](C)(/C=C/C=C(\C)C(=O)O)OC2=O)[C@@]3(OC(C)=O)CC1	2140
CC(C)Oc1ccc(Cc2ccc(NC3=NCCN3)cc2)cc1	5900
CCNC(=O)CCC/C=C\C[C@@H]1[C@@H](CC[C@@H](O)CCc2ccccc2)[C@H](O)C[C@@H]1O	5780
CCCCCCCCCCCC(=O)c1nc2ncccc2o1	5110
O=P(O)(O)OC1C(O)C(OP(=O)(O)O)C(O)C(OP(=O)(O)O)C1O (stereo not drawn)	5750
CCCCC[C@@](C)(O)/C=C/[C@H]1C=CC(=O)[C@@H]1C/C=C\CCCC(=O)O	5680
CCCCC[C@H](O)/C=C/[C@H]1C(=O)C[C@H](O)[C@@H]1C/C=C\CCCC(=O)NCCO	6200
CCc1c(OCCCCCC(C)(C)c2nn[nH]n2)cc(O)cc1C(C)=O	6030
CCCCC[C@H](O)/C=C/[C@@H]1[C@@H](C/C=C\CCCC(=O)NCCO)[C@@H](O)C[C@@H]1O	5800
CC/C=C\C/C=C\C/C=C\CCCCCCCC(=O)NCCO	5950
N[C@@H](CSCCB(O)O)C(=O)O	6340
CCCCC[C@H](O)/C=C/[C@@H]1[C@@H](CCCCCCC(=O)O)[C@H](O)C[C@@H]1O	6220
CCCCC[C@H](O)/C=C/[C@@H]1[C@@H](C/C=C\CCCC(=O)N(C)C)[C@@H](O)C[C@H]1O	5150
O=C(CCCCc1ccccc1)C(F)(F)C(F)(F)F	5980
CCCCC[C@H](O)/C=C/[C@H]1[C@H](O)CC(=O)[C@@H]1C/C=C/CCCC(=O)O	5510

same assay, conditions: A549 miR-34 inducible, Hoechst nuclei count, 48 h; measured here: total cells without miR-34 induction

Structure (SMILES)	cell count
O=C(O)CCC/C=C\C[C@H]1C(=O)C=C[C@@H]1/C=C/[C@@H](O)CCc1ccccc1	6220
O=C(O)CCC/C=C\C[C@@H]1[C@@H](CCC(=O)CCc2ccccc2)[C@H](O)C[C@@H]1O	6390
CC1=C(CC/C(C)=C/CCC2C=CC(C3=CC(=O)OC3O)OC2O)C(C)(C)CCC1 (stereo not drawn)	1290
C[C@]12CC[C@@H]3c4cc(O)c(O)cc4CC[C@H]3[C@@H]1CC[C@@H]2O	5920
CCCCC[C@H](O)CC[C@@H]1[C@@H](CCCCCCC(=O)O)[C@@H](O)C[C@H]1O	7460
Cc1nc(COP(=O)(O)O)cc(CN(CCN(CC(=O)O)Cc2cc(COP(=O)(O)O)nc(C)c2O)CC(=O)O)c1O.[Mn]	9050
CN(C)CCCCCCOc1ccc(-n2ccnc2)cc1	5240 and 6330
CCCCCOc1ccccc1C(O)CC#CCCCC(=O)OC (stereo not drawn)	6340
CCCCCC(=O)CC[C@H]1[C@H](O)CC(=O)[C@@H]1CCCCCCC(=O)O	5980
CCCCCCCCCCCCCC(=O)O	6460
CCCCC[C@H](O)/C=C/[C@H]1C=CC(=O)[C@@H]1CCCCCCC(=O)OCC	5620
CCCCCCCCCCCCCCCC(=O)NC(C)C	5500
CCCCCCCCCCCCCCCC(=O)OC[C@@H](O)COP(=O)(O)O	5850
CCCCC/C=C\C/C=C\C/C=C\C/C=C\CCCC(=O)SCC(O)CO (stereo not drawn)	5540
CCCCCCCCCCCCCCCC(=O)NC[C@@H](C)O	6160
CCCCCCCCCC(=O)NC(CN1CCOCC1)C(O)c1ccccc1 (stereo not drawn)	5670
CCCCC/C=C\C=C1\C(=O)CC[C@@H]1C/C=C\CCCC(=O)O	6000
O=C(O)CCC/C=C\C[C@H]1C(=O)C=C[C@@H]1CC[C@@H](O)CCc1ccccc1	6690
[C-]#[N+]c1cc(-c2ccncc2)c(C)[nH]c1=O	6450
CC(=O)[C@H]1[C@H](C#N)C[C@H]2[C@@H]3CC=C4C[C@@H](O)CC[C@]4(C)[C@H]3CC[C@@]21C	5300

Structure (SMILES)	cell count
CCCC[C@H](C)C[C@H](O)/C=C/[C@H]1[C@H](O)CC(=O)[C@@H]1CCCC/C=C/C(=O)O	6200
CCCCCC/C=C\CCCC(=O)CC(=O)N[C@H]1CCOC1=O	5940
Nc1nc2c([nH]c(=O)n2[C@H]2C[C@H](O)[C@@H](CO)O2)c(=O)[nH]1	5800
CCCCC/C=C\C/C=C\CCCCCCCC(=O)O[C@H](COC(=O)CCCCCCCCCCCCCCC)COP(=O)(O)OCCN	5760
O=C1O/C(=C/Br)CC[C@H]1c1cccc2ccccc12	3470
COC(=O)C1=CC[C@@]23CC[C@@H]([C@@](C)(/C=C/C=C(\C)C(=O)O)OC2=O)[C@@]3(OC(C)=O)CC1	1860
CC(C)Oc1ccc(Cc2ccc(NC3=NCCN3)cc2)cc1	6040
CCNC(=O)CCC/C=C\C[C@@H]1[C@@H](CC[C@@H](O)CCc2ccccc2)[C@H](O)C[C@@H]1O	6420
CCCCCCCCCCCC(=O)c1nc2ncccc2o1	5460
O=P(O)(O)OC1C(O)C(OP(=O)(O)O)C(O)C(OP(=O)(O)O)C1O (stereo not drawn)	5950
CCCCC[C@@](C)(O)/C=C/[C@H]1C=CC(=O)[C@@H]1C/C=C\CCCC(=O)O	5710
CCCCC[C@H](O)/C=C/[C@H]1C(=O)C[C@H](O)[C@@H]1C/C=C\CCCC(=O)NCCO	5900
CCc1c(OCCCCCC(C)(C)c2nn[nH]n2)cc(O)cc1C(C)=O	5840
CCCCC[C@H](O)/C=C/[C@@H]1[C@@H](C/C=C\CCCC(=O)NCCO)[C@@H](O)C[C@@H]1O	6330
CC/C=C\C/C=C\C/C=C\CCCCCCCC(=O)NCCO	5670
N[C@@H](CSCCB(O)O)C(=O)O	6260
CCCCC[C@H](O)/C=C/[C@@H]1[C@@H](CCCCCCC(=O)O)[C@H](O)C[C@@H]1O	6350
CCCCC[C@H](O)/C=C/[C@@H]1[C@@H](C/C=C\CCCC(=O)N(C)C)[C@@H](O)C[C@H]1O	5480
O=C(CCCCc1ccccc1)C(F)(F)C(F)(F)F	6280
CCCCC[C@H](O)/C=C/[C@H]1[C@H](O)CC(=O)[C@@H]1C/C=C/CCCC(=O)O	5670
